The list is not random: actives were taken first. Their share in the collection is about 6.9%.
HP1b binding inh: inhibitors of HP1-beta chromodomain binding to methylated histone tails | P83916 | AlphaScreen HP1-beta / biotin-H3K9me3 peptide binding | Potency, µM (titrated, usually from 114 µM), most hits filed as inhibitors | 390,000 tested, 0.56% active; further: nearly all actives have a fitted effect of over 70% in size
Target sequence (P83916 whole entry, looked up): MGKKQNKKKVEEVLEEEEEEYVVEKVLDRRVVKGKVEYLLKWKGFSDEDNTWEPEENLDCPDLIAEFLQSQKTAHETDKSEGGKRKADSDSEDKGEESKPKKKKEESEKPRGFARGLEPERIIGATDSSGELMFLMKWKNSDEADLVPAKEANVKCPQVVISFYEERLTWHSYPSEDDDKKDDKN
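HP1-beta protein (50 nM final) preincubated 30 min at room temperature with biotinylated H3(1-18)K9me3 peptide (50 nM) in PBS pH 7.4, 0.01% Tween-20, then compound added for 30 min. AlphaScreen streptavidin donor/nickel chelate acceptor beads (10 ug/mL final), 30 min dark, luminescence read.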
PLK1 PBD block: blocks phosphopeptide binding to human PLK1 polo-box domain; Potency, µM, most hits filed as inhibitors; AID 720504; Plk1 PBD binding of FITC phosphopeptide, fluorescence polarization; 360,000 tested, 2.8% active; further: series mostly up to about 57 µM; nearly all actives have a fitted effect of over 65% in size
VDR inh: inhibitors of human vitamin D receptor; 400,000 tested, 0.93% active; P11473; Potency, µM, usual class: inhibitors; VDR-SRC2-3 peptide fluorescence polarization, 2 h; AID 504847
Target sequence (P11473 whole entry, looked up): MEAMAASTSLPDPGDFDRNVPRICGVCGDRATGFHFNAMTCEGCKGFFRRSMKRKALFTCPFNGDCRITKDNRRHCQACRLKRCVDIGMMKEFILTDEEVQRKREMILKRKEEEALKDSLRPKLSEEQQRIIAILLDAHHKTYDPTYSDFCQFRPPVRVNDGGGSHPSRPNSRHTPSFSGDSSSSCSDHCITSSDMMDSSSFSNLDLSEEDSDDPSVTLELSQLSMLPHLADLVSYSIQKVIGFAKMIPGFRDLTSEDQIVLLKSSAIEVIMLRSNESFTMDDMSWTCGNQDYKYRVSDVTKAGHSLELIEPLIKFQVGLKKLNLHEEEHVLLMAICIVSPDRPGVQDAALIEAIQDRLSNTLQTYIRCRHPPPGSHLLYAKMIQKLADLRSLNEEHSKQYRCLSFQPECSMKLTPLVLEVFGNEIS
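Fluorescence polarization assay of small-molecule disruption of VDR binding to coregulator peptide SRC2-3. Compounds and controls pin-transferred, then read after 2 h incubation at ambient room temperature.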
BAZ2B inh: BAZ2B (human) inhibition | Q9UIF8 | AlphaScreen BAZ2B-H3K14Ac peptide displacement | Potency, µM (doses to about 114 µM), most hits filed as inhibitors | 360,000 tested, 4.4% active; further: nearly all actives have a fitted effect of over 60% in size
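Multi-concentration screen (max 110 uM) measuring displacement of acetylated histone H3 peptide from BAZ2B by AlphaScreen, using 50 nM protein, 50 nM peptide and 10 ug/mL streptavidin donor plus Ni-chelate acceptor beads.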
L3MBTL1 block: blocks human L3MBTL1 | Q9Y468 | AlphaScreen L3MBTL1–H3K9me1 peptide binding | Potency, µM (top dose mostly 57.1 µM), actives largely listed as inhibitors | 230,000 tested, 0.66% active; further: nearly all actives have a fitted effect of over 60% in size
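AlphaScreen proximity signal between nickel-chelate acceptor and streptavidin donor beads (final 10 ug/mL) reports binding of 50 nM L3MBTL1 to 75 nM biotin-H3 K9me1 peptide; complex incubated with compounds 30 min at room temperature; cefsulodin titration as control.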
JMJD2A Tudor: inhibitors of human JMJD2A Tudor domain; O75164; AlphaScreen JMJD2A-Tudor / H3K4me3 peptide binding; Potency, µM (top dose mostly 114 µM), usual class: inhibitors; 390,000 tested, 4.4% active; AID 504339; further: nearly all actives have a fitted effect of over 50% in size
Hits are given with their value; [ ] = dose if it differs, or a comment. The call rests on the fitted dose curve; in most records, active means well fitted curve in the direction sought with a large enough effect; inconclusive means small, poorly fitted or top-dose-only effect, or another doubt; inactive means no such curve, though single readings can be large; an effect the other way counts as inactive or inconclusive.

What do the screens show for `CCOC(=O)Cc1ccc(NC(=O)NCc2cccn2Cc2ccccc2)cc1`?
HP1b binding inh: inactive; VDR inh: inactive; BAZ2B inh: inactive; JMJD2A Tudor: inactive

Results for Cc1ccc(NC(=O)Cn2c(C)cc(C)c(C#N)c2=O)cc1 ?
HP1b binding inh: inactive; VDR inh: inactive; BAZ2B inh: inactive; JMJD2A Tudor: inactive

What do the screens show for `CCCn1cc(S(=O)(=O)c2ccc(OC)cc2)c(=O)c2cc(OCC)ccc21`?
HP1b binding inh: inactive; PLK1 PBD block: inactive; VDR inh: inactive; BAZ2B inh: inactive; JMJD2A Tudor: inactive

Results for NNc1nc2ccc(F)cc2s1 ?
HP1b binding inh: inactive; PLK1 PBD block: inactive; VDR inh: inconclusive; BAZ2B inh: 45µM; L3MBTL1 block: inactive; JMJD2A Tudor: inconclusive

How did N=C1/C(=C\c2ccc(-c3cccc(C(=O)O)c3)o2)C(=O)N=C2SC=C(c3ccccc3)N12 do in these assays?
HP1b binding inh: inconclusive; PLK1 PBD block: inconclusive; VDR inh: inactive; BAZ2B inh: 22µM; L3MBTL1 block: 22µM; JMJD2A Tudor: inactive[11.4 µM]

Results for Cc1ccc(NC(=O)C2CCCN(c3cnccn3)C2)cc1Cl (centres undefined) ?
HP1b binding inh: inactive; VDR inh: inactive; BAZ2B inh: inactive; JMJD2A Tudor: inactive

What do the screens show for `O=C(NCCCCO)c1ccc2c3c(cccc13)CC2`?
HP1b binding inh: inactive; PLK1 PBD block: inactive; VDR inh: inactive; BAZ2B inh: inactive; L3MBTL1 block: inactive; JMJD2A Tudor: inactive

How did COc1ccc(CN2C(=O)c3cccc4cccc2c34)cc1F do in these assays?
HP1b binding inh: inactive; PLK1 PBD block: inactive; VDR inh: inactive; BAZ2B inh: inconclusive; JMJD2A Tudor: inactive

Results for CCn1c(/C(C#N)=N/O)nc2ccccc21 ?
HP1b binding inh: inactive; PLK1 PBD block: inactive; VDR inh: inactive; BAZ2B inh: inconclusive; L3MBTL1 block: inconclusive; JMJD2A Tudor: inconclusive

How did O=C1C(=O)N(Cc2ccccc2)C(=O)N1CCOc1ccccc1 do in these assays?
HP1b binding inh: inactive; PLK1 PBD block: inactive; VDR inh: inactive; BAZ2B inh: inactive; L3MBTL1 block: inactive; JMJD2A Tudor: inactive

Results for CCOc1ccc(C=NNc2ccc(S(=O)(=O)Nc3ccccc3C(=O)O)cc2[N+](=O)[O-])cc1OC ?
HP1b binding inh: inconclusive; PLK1 PBD block: inconclusive; VDR inh: inactive; L3MBTL1 block: inconclusive; JMJD2A Tudor: 20µM

How did CS(=O)(=O)N1CCN(c2ccc([N+](=O)[O-])cc2F)CC1 do in these assays?
HP1b binding inh: inactive; PLK1 PBD block: inactive; VDR inh: inactive; BAZ2B inh: inactive; L3MBTL1 block: inactive; JMJD2A Tudor: inactive

What do the screens show for `CCCCNc1ccc(S(N)(=O)=O)cc1[N+](=O)[O-]`?
BAZ2B inh: inactive; L3MBTL1 block: inactive

How did CCOc1ccc(NC(=S)N(CCc2c(C)[nH]c3ccccc23)Cc2cccnc2)cc1 do in these assays?
HP1b binding inh: inactive; PLK1 PBD block: inactive; VDR inh: inactive; BAZ2B inh: inconclusive; L3MBTL1 block: inconclusive; JMJD2A Tudor: inconclusive

Results for COc1cccc(CN(C)C(=O)c2ccc(N3CCCC3)c([N+](=O)[O-])c2)c1 ?
HP1b binding inh: inactive; PLK1 PBD block: inactive; VDR inh: inactive; BAZ2B inh: inconclusive; JMJD2A Tudor: 45µM

Results for Cc1sc2nc(SCc3ccc(C(=O)O)cc3)n(Cc3ccco3)c(=O)c2c1C ?
HP1b binding inh: inactive; PLK1 PBD block: 27µM; VDR inh: 89µM; BAZ2B inh: inconclusive; L3MBTL1 block: inactive; JMJD2A Tudor: inactive

How did COc1ccccc1C1NC(c2ccc3c(c2)OCO3)=CC(c2cc(Cl)ccc2O)N1 (centres undefined) do in these assays?
HP1b binding inh: inactive; VDR inh: inactive; JMJD2A Tudor: inactive

Results for Cc1ccc(S(=O)(=O)N2[C@H](CC(=O)c3cccs3)OC[C@@H]2C)cc1 ?
PLK1 PBD block: inactive

Results for O=C(CN(c1ccccc1Cl)S(=O)(=O)c1ccccc1)NC1CC2CCC1C2 (centres undefined) ?
PLK1 PBD block: inactive

How did O=C(CN1CCCCC1)N/N=C/c1ccc(Cl)cc1 do in these assays?
HP1b binding inh: inactive; PLK1 PBD block: inactive; VDR inh: inactive; BAZ2B inh: inconclusive; L3MBTL1 block: inactive; JMJD2A Tudor: inactive

Results for COc1cc(OC)cc(-c2nc(-c3ccc4c(c3)[nH]c(=O)n4C)no2)c1 ?
HP1b binding inh: inactive; VDR inh: inactive; BAZ2B inh: inactive; JMJD2A Tudor: inactive

What do the screens show for `CC(C)(C)C1CCc2c(sc(NC(=O)C3CC=CCC3C(=O)O)c2C#N)C1` (centres undefined)?
HP1b binding inh: inactive; PLK1 PBD block: 21µM; VDR inh: inconclusive; BAZ2B inh: inactive; L3MBTL1 block: inactive; JMJD2A Tudor: inactive

Results for O=C(Nc1ccccc1F)Nc1cccnc1Cl ?
HP1b binding inh: inactive; PLK1 PBD block: inactive; VDR inh: inactive; JMJD2A Tudor: inactive

Results for O=C(COc1ccccc1Cl)NC(=S)Nc1ccccc1N1CCCC1 ?
HP1b binding inh: inactive; PLK1 PBD block: inactive; VDR inh: inactive; BAZ2B inh: 20µM; JMJD2A Tudor: inconclusive

How did COC(=O)C1CCN(c2c([N+](=O)[O-])cc(C(F)(F)F)cc2[N+](=O)[O-])CC1 do in these assays?
HP1b binding inh: inconclusive; PLK1 PBD block: inactive; VDR inh: inactive; BAZ2B inh: 35µM; L3MBTL1 block: inactive; JMJD2A Tudor: inactive[11.4 µM]

How did COc1ccccc1CN1COc2ccc3c(oc(=O)c4ccccc43)c2C1 do in these assays?
HP1b binding inh: inactive; VDR inh: inactive; BAZ2B inh: 5.01µM; JMJD2A Tudor: inconclusive

Results for COc1ccc(C)cc1Nc1n[n+](-c2ccccc2)c(-c2ccc(N(C)C)cc2)s1 ?
HP1b binding inh: inconclusive; PLK1 PBD block: inactive; VDR inh: inactive; BAZ2B inh: 28µM; L3MBTL1 block: inactive; JMJD2A Tudor: 50µM

How did O=S(=O)(c1ccccc1)N1CCC2(CCN(c3ccc(-c4ccccc4)cc3)CC2)CC1 do in these assays?
VDR inh: inactive

What do the screens show for `Cn1c(=S)c2[nH]c(SCC3CCCO3)nc2n(C)c1=O` (centres undefined)?
HP1b binding inh: inconclusive; PLK1 PBD block: inactive; VDR inh: inconclusive; JMJD2A Tudor: 4.5µM

How did CCS(=O)(=O)n1nc(-c2ccc(Cl)cc2)nc1SCc1ccccc1 do in these assays?
HP1b binding inh: inactive; PLK1 PBD block: inactive; VDR inh: inactive; BAZ2B inh: inactive; L3MBTL1 block: inactive; JMJD2A Tudor: 40µM

How did Cc1ccc(-c2cc(C(=O)NCc3ccco3)c3ccccc3n2)o1 do in these assays?
HP1b binding inh: inactive; PLK1 PBD block: inconclusive; VDR inh: inactive; BAZ2B inh: 50.1µM; L3MBTL1 block: inconclusive; JMJD2A Tudor: 50.1µM

What do the screens show for `CCOc1cc(C2CC(=O)c3c(ccc4ccccc34)N2)ccc1O` (centres undefined)?
HP1b binding inh: inactive; PLK1 PBD block: inactive; VDR inh: inactive; BAZ2B inh: inactive; L3MBTL1 block: inactive; JMJD2A Tudor: inactive

Source: PubChem BioAssay (National Center for Advancing Translational Sciences (NCATS))
